Like-named read-outs stand apart in the source and are kept apart here. In all, about 13,000 compounds went through this assay and about 3,200 (25%) showed an effect of 50% or more. The list shows a part of the results.

The assay deals with P. falciparum stage V gametocytes. The arrangement: BacTiter-Glo ATP luminescence viability of purified stage V gametocytes in 384-well plates, per cent inhibition versus DMSO. The following applies: 48 h, 5 µM, inhibitor.

For orientation: % Inhibition means the relative decrease from the control value, in per cent. In the case of `COc1ccc(S(=O)(=O)Nc2cc(C)cc(Br)c2OC)cc1N1CCN(C(=O)C(Cl)(Cl)Cl)CC1` [TCMDC-139808], the “% Inhibition” value is reported as 8.102%. The same measure, in the same setting: the result for `COc1ccc2nc(-c3ccccc3)cc(NN=Cc3ccc([N+](=O)[O-])o3)c2c1` [TCMDC-142040] reads -17.37%.

Consider `COc1cccc(CNC[C@@H](O)[C@H](Cc2ccccc2)NC(=O)c2cc(C(C)C)cc(N3CCCC3=O)c2)c1` [TCMDC-134130], for which the “% Inhibition” value is 14.96%. Still for that read-out and setting: the figure for `CCN(CC)CCN(Cc1ccc(-c2ccc(C(F)(F)F)cc2)cc1)C(=O)Cn1c(CCc2cccc(F)c2F)cc(=O)c2c1CCCC2` [TCMDC-141327] is 62.98%. On the same count and under the same terms, the result for `O=C(CSc1n[nH]c(-c2ccccc2Br)n1)c1c[nH]c2ccccc12` [TCMDC-123710] reads 82.49%; that for `COc1ccccc1C1CCN(CCN2CCC(NC(=O)c3ccc(-c4ccc(C#N)cc4)cc3)CC2)CC1` [TCMDC-138880], -25.62%; that for `CC(C)C[C@H](NC(=O)c1cc2ccccc2s1)C(=O)N[C@H]1CCN(Cc2ccc(I)c(OC3CCN(C)C3)c2)C1` (stereo partly drawn) [TCMDC-140288], 64.78%. Still for that read-out and setting: the result for `c1ccc2[nH]c(-c3ccc(-c4ccc(CN5CCCCC5)cc4)s3)nc2c1` [TCMDC-136768] reads 35.93%.

Take `O=C(/C=C/c1ccc(Cl)c(Cl)c1)NCCCCCN1CCCC(C(=O)Nc2cccc(Cl)c2)C1` (stereo not drawn) [TCMDC-136122]: the “% Inhibition” value is -10.14%.

Consider `CCCCNc1c(CC)c(C)c(C#N)c2nc3ccccc3n12` [TCMDC-125729], for which the “% Inhibition” value is reported as 72.07%.

Turning to `Cc1nc(-c2ccncc2)sc1C(=O)Nc1ccc(Cl)cc1C(=O)Nc1ccc(Cl)cc1` [TCMDC-136515], the “% Inhibition” value amounted to 3.625%. Consider `COc1cc(C2=NN(S(=O)(=O)c3c(Cl)cc(Cl)cc3Cl)CCCC2)ccc1Cl` [TCMDC-136212], for which the “% Inhibition” value worked out at -48.52%. Still for that read-out and setting: the figure for `Cc1cc(N(CCN2CCCCC2)CCN2CCCCC2)nc(Nc2ccc(Cl)cc2)n1` [TCMDC-138002] is 37.36%. Consider `CC(C)C[C@H](NC(=O)c1ccc(OCCN2CCOCC2)cc1)C(=O)N[C@H](/C=N/NC(=O)OC(C)(C)C)CCc1ccccc1` [TCMDC-136028], for which the “% Inhibition” value is listed as -97.84%. Same read-out and setting: the result for `Oc1ccc(CCNc2nc(NCc3ccccc3-c3ccc(C(F)(F)F)cc3)nc(N3CCCNCC3)n2)cc1` [TCMDC-133388] reads 24.02%. Still for that read-out and setting: the figure for `CCC1CN(CCCn2c3ccccc3c3ccccc32)C(CC)CN1` (stereo not drawn) [TCMDC-138116] is 25.71%; for `COc1ccc(Cn2c(Nc3cccc(C(F)(F)F)c3)nc3cc(C(=O)NCCN4CCCC4)ccc32)cc1Cl` [TCMDC-138532] it is -18.24%; for `COc1ccc(CN2CCCC(OC(c3ccc(F)cc3)c3ccc(F)cc3)C2)c(O)c1` (stereo not drawn) [TCMDC-136166] it is 23.2%. Still for that read-out and setting: the figure for `Cn1nc(C(F)(F)F)cc1-c1ccc(C(=O)Nc2ccc3c(c2)CNCC3(C)C)s1` [TCMDC-141916] is 39.68%; for `CC(C)OCCCNC(=O)c1nc(-c2cccc(C(F)(F)F)c2)sc1C(C)C` [TCMDC-133788] it is 3.705%. Turning to `CN1CCC(C(=O)Nc2ccc(-c3cccc(-c4nc5ccc(F)cc5[nH]4)c3)cc2)CC1` [TCMDC-132180], the “% Inhibition” value came out at 28.01%.

Turning to `N#Cc1ccc(C(=O)Nc2ccc(Cl)c(N3CCN(CCc4ccccc4)CC3)c2)cc1` [TCMDC-133534], the “% Inhibition” value came out at -15.74%.

`O=C(Cc1ccsc1)NCC(c1ccccc1Cl)c1c[nH]c2ccccc12` (stereo not drawn) [TCMDC-125251]: the “% Inhibition” value is given as 11.67%. The same measure, in the same setting: the result for `COCCn1ccc2c3c(N)nc(N)nc3ccc21` [TCMDC-137263] reads 12.7%.

On to `O=C(CSc1nn(-c2ccccc2)c(=S)s1)c1c[nH]c2ccccc12` [TCMDC-124894], for which the “% Inhibition” value is on record as 95.1%.

In the case of `COc1ccc2c(NN=Cc3ccccn3)ccnc2c1` [TCMDC-142028], the “% Inhibition” value is reported as -6.659%. The same measure, in the same setting: the figure for `CC(C)(CN1CCCC1)CN(Cc1ccc(-c2ccc(C(F)(F)F)cc2)cc1)C(=O)Cn1c(CCc2cccc(F)c2F)nc(=O)c2ccccc21` [TCMDC-141098] is 107.5%; for `COc1ccc(CCNCCCCCCNCCc2ccc(Cl)cc2)c(Cl)c1OC` [TCMDC-131272] it is 114.1%; for `CN(CCS(C)(=O)=O)Cc1ccc(-c2ccc3ncnc(Nc4ccc(OCc5cccc(F)c5)c(Cl)c4)c3c2)o1` [TCMDC-138629] it is -22.68%. On the same count and under the same terms, the figure for `COc1ccc(Cn2c(SCc3ccc(C)cc3)nc3cc(OC)c(OC)cc3c2=N)cc1Cl` [TCMDC-125587] is 96.33%; for `NC(N)=NC(=O)Nc1cc(Br)c(Br)c(Br)c1` [TCMDC-137506] it is -8.388%; for `CO/C(=C\C=C\c1cc2cc(Cl)c(Cl)cc2[nH]1)C(=O)NCCCN1CCN(c2cccc(OC)c2)CC1` [TCMDC-139161] it is -21.84%.

Consider `Nc1ncc(-c2ccsc2)c2ccc(-c3ccc4cn[nH]c4c3)cc12` [TCMDC-135299], for which the “% Inhibition” value worked out at 100.9%. Same read-out and setting: the result for `CCC(C)CN1CCCN(c2ccc(NC(=O)c3cccs3)cc2)CC1` (stereo not drawn) [TCMDC-134998] reads 9.826%. Still for that read-out and setting: the result for `COc1cccc(CN2CCCN(Cc3cccc(NC(=O)c4cc5ccccc5s4)c3)CC2)c1` [TCMDC-141874] reads -57.17%; that for `CC(C)(C)c1ccc(S(=O)(=O)Nc2ccccc2Cn2nc(N3CCNCC3)ccc2=O)cc1` [TCMDC-132579], 45.07%.

As for `Cc1nn(CC(C)C)c2sc(C(=O)Nc3nc(-c4ccccn4)cs3)cc12` [TCMDC-125461], the “% Inhibition” value turned out to be 62.82%.

`O=C(Nc1cccc(CN2CCCN(Cc3ccc4c(c3)OCO4)CC2)c1)c1ccc(Cl)c(Cl)c1` [TCMDC-141820]: the “% Inhibition” value was -97.11%. As to `NCC1CCCN1Cc1ccc(-c2cccc(-c3nc4ccc(F)cc4[nH]3)c2)cc1` (stereo not drawn) [TCMDC-132998], the “% Inhibition” value stood at 102.5%.

In the case of `O=C(/C=C/c1ccc(Cl)c(Cl)c1)NCCCCCN1CCN(C(=O)Nc2ccc(OC(F)F)cc2)CC1` [TCMDC-135733], the “% Inhibition” value turned out to be 4.05%.

With `O=C(NCC1CCN(CCN2CCc3ccc4c(c3C2)OCO4)CC1)c1ccc(-c2ccc(C(F)(F)F)cc2)cc1` [TCMDC-138834], the “% Inhibition” value is reported as -19.42%. Same read-out and setting: the result for `CN(C)CCNCc1ccc(-c2ccc3c(Nc4ccc(Oc5ccccc5)cc4)ccnc3c2)o1` [TCMDC-138399] reads 96.18%; that for `O=c1cc(NCCCNCc2cc3c(Cl)cc(Cl)cc3[nH]2)[nH]c2ccccc12` [TCMDC-139789], 2.174%; that for `Oc1ccc2ccccc2c1C=NNc1nc(Nc2ccccc2)nc(N2CCOCC2)n1` [TCMDC-123839], -12.77%. On the same count and under the same terms, the figure for `CS(=O)(=O)CCNCc1cccc(-c2cc3c(Nc4ccc(OCc5ccccc5)cc4)ncnc3cn2)c1` [TCMDC-138240] is 8.889%; for `Cc1nc2ccc(/C=C/C(=O)NC3CCC(CCN4CCc5ccc(C#N)cc5CC4)CC3)cc2[nH]1` (stereo not drawn) [TCMDC-139675] it is -3.608%; for `COc1cc2nc(C)nc(Nc3ccc4c(ccn4Cc4ccccc4)c3)c2cc1OC` [TCMDC-131924] it is 19.01%. The same measure, in the same setting: the figure for `Oc1ccccc1CN1CCCC(COC(c2ccc(F)cc2)c2ccc(F)cc2)C1` (stereo not drawn) [TCMDC-136037] is 28.2%. As to `N#Cc1cccc(CNC(=O)c2cccc(Nc3ccnc4ccc(F)cc34)c2)c1` [TCMDC-136309], the “% Inhibition” value is listed as 21.53%. As for `O=C(/C=C/c1ccc(C(F)(F)F)cc1)NC1CCC(CN2CCC(c3c[nH]c4ccccc34)CC2)CC1` (stereo not drawn) [TCMDC-139758], the “% Inhibition” value (% Inhibition) stood at 96.79%. Still for that read-out and setting: the figure for `O=C(/C=C/c1ccc(C(F)(F)F)cc1)NC1CCC(CN2CCC(c3c[nH]c4ccccc34)CC2)CC1` (stereo not drawn) [TCMDC-139768] is 87.3%. Turning to `O=C(Nc1ccc2ccccc2c1)N1CCC(NCc2cccc([N+](=O)[O-])c2)CC1` [TCMDC-141278], the “% Inhibition” value came to 22.21%.

As to `CNC(=O)c1ccccc1Nc1nc(Nc2ccc(CCN3CCN(C)CC3)cc2)ncc1Cl` [TCMDC-133800], the “% Inhibition” value was 8.334%. In the case of `Cc1ccccc1C1CCN(c2ccc(C(=O)Nc3ccc(F)cc3)cn2)CC1` [TCMDC-134611], the “% Inhibition” value is on record as 39.85%. The same measure, in the same setting: the result for `CN1CCC(NCc2cccc(-c3cccc(-c4nc5ccc(C(F)(F)F)cc5[nH]4)c3)c2)CC1` [TCMDC-132735] reads 38.83%; that for `CN1CCN(CC(O)CNC(=O)Nc2ccc(Br)cc2)CC1` (stereo not drawn) [TCMDC-134635], 15.1%; that for `CN1CCC(Oc2ccc(CN3CC[C@H](NC(=O)c4cccc(C#N)c4)C3)c3ccccc23)C1` (stereo partly drawn) [TCMDC-135277], 88.31%. Still for that read-out and setting: the figure for `CN1CCN(CCCN(Cc2csc(-c3ccc(CNCc4ccccc4)cc3)n2)S(=O)(=O)c2ccccc2Cl)CC1` [TCMDC-141603] is 99.67%; for `CC(CN1CCN(C)CC1)C(=O)Nc1cccc(-c2ccc(-c3nc4ccccc4[nH]3)cc2)c1` (stereo not drawn) [TCMDC-137147] it is 83.04%. The same measure, in the same setting: the figure for `CCN(Cc1ccccc1)C1CCN(Cc2cc(Br)ccc2O)CC1` [TCMDC-123661] is 1.171%; for `CC(=O)c1c[nH]c2ccc(/C=C/C(=O)NC3CCC(CCN4CCc5ccc(C#N)cc5CC4)CC3)cc12` (stereo not drawn) [TCMDC-139781] it is 8.041%; for `CCOC(=O)c1ccc(-c2c(C(F)(F)F)noc2-c2cc(CC)c(OC)cc2O)o1` [TCMDC-124150] it is 2.818%. On to `Oc1ccc(CCNc2nc(N/N=C/c3ccc(Cl)cc3)nc(N3CCNCC3)n2)cc1` [TCMDC-138543], for which the “% Inhibition” value is listed as -10.01%. Same read-out and setting: the figure for `COc1cccc(C(=O)C2CC2CN(C)CCC(O)c2ccc(Cl)c(Cl)c2)c1` (stereo not drawn) [TCMDC-136793] is 24.64%; for `CCCCCOc1ccc(C(O)C(CN2CCCCC2)c2ccccc2)cc1` (stereo not drawn) [TCMDC-124165] it is 1.137%; for `COc1cc(NC(=O)/C=C/c2ccccc2Cl)cc(OCCN2CCC(O)(c3ccccc3)CC2)c1` [TCMDC-140934] it is -1.317%.

These data come from publication PMC4552634, “A New Set of Chemical Starting Points with Plasmodium falciparum Transmission-Blocking Potential for Antimalarial Drug Discovery” (PLoS ONE, 2015).
